Compound activity: PubChem, National Center for Advancing Translational Sciences (NCATS)
RXFP1 antagonist – qHTS Assay for Antagonists of the Relaxin Receptor RXFP1. Relaxin receptor 1 (Homo sapiens), Q9HBX9. HEK293-RXFP1, relaxin-stimulated cAMP HTRF, 30 min; stronger effect = lower value. activity change, negative = inhibition, % at 57.5 µM. hit rate 0.59% among 350,000;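 active = activity change of -60% or lower, but not beyond a set lower limit; inconclusive = change between -60% and -40%, or beyond the set limit; inactive = change above -40%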; also: % is scaled to controls: 0 for no effect and ±100 for the full control effect
Target sequence (Q9HBX9 whole entry, looked up): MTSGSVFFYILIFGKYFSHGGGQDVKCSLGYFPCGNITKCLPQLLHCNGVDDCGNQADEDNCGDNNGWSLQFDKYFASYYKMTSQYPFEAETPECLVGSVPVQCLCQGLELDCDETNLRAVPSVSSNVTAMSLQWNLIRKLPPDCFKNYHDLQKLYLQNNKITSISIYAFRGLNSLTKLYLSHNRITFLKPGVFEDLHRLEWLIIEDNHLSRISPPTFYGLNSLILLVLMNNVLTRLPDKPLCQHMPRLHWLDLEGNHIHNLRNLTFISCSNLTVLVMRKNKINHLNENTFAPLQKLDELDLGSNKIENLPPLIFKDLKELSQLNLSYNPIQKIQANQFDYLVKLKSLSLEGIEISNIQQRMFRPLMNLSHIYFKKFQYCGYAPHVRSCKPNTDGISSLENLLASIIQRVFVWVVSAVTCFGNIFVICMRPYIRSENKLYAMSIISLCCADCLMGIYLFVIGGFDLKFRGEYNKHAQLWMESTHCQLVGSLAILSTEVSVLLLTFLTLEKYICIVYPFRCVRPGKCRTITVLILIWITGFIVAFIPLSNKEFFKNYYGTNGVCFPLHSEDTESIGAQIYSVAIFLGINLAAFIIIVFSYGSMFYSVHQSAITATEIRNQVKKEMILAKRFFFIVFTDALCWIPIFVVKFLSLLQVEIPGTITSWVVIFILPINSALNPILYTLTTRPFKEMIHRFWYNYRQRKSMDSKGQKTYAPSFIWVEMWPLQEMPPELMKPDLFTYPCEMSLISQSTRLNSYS
RXFP1 agonist – qHTS Assay for Agonists of the Relaxin Receptor RXFP1; hit rate 0.3% among 370,000; HEK293T-RXFP1 cAMP TR-FRET, 30 min; response scale: percent of porcine relaxin response, buffer zero; Potency, µM (highest dose often 57.5 µM), for the others: at the highest dose activation, most hits filed as activators; active = well fitted activation curve with a large enough effect; inconclusive = small, poorly fitted or top-dose-only effect; also: potency is read from the fitted curve at half-maximal effect; % is scaled to controls: 0 for no effect and ±100 for the full control effect; nearly all actives have a fitted effect of over 60% in size
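HEK293T cells stably expressing RXFP1 were pretreated with the PDE4 inhibitor Ro 20174, exposed to compounds for 30 min at 37C, lysed, and cAMP was read by TR-FRET. Data normalized to buffer (basal) and 29 nM porcine relaxin (100%).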
gsp agonist – qHTS for Agonist of gsp, the Etiologic Mutation Responsible for Fibrous Dysplasia/McCune-Albright Syndrome: qHTS. gsp mutant cells, cAMP HTRF, 30 min. Potency, µM (highest dose often 76.9 µM), without a hit: at the highest dose activation (cAMP increase), usual class: activators. hit rate 0.13% among 340,000; active = well fitted activation curve with a large enough effect; inconclusive = small, poorly fitted or top-dose-only effect, or another doubt; inactive = no such curve, though single readings can be large or run the other way; cell line not stated here;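 also: phosphodiesterase inhibitor Ro 20-1724 added with compounds to block cAMP breakdown; potency is read from the fitted curve at half-maximal effect; nearly all actives have a fitted effect of over 60% in size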
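Cells in DMEM/10% FBS with G418 were pretreated with compounds in DMSO plus […] (300 uM stock) for 30 min at 37C. cAMP was measured by HTRF (cAMP-d2 plus anti-cAMP antibody-K) after 30 min at room temperature.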
gsp antagonist – qHTS for Antagonists of gsp, the Etiologic Mutation Responsible for Fibrous Dysplasia/McCune-Albright Syndrome: qHTS; gsp-mutant cells, cAMP HTRF, 30 min; Potency, µM (series often up to 76.9 µM), without a hit: top-dose activity change, negative = inhibition, actives largely listed as inhibitors; hit rate 0.4% among 340,000; AID 624288, 2012; calls by dose curve; cell line not stated here;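 also: intracellular cAMP measured with PDE inhibitor Ro 20-1724 present during compound exposure; potency is read from the fitted curve at half-maximal effect; % is scaled to controls: 0 for no effect and ±100 for the full control effect; nearly all actives have a fitted effect of over 65% in size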
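Cells in G418 medium, seeded 16-24 h, 37C; buffer exchange to DPBS + 1 mM CaCl2, 0.5 mM MgCl2, 0.05% BSA; cpds in DMSO + […] (300 uM stock), 30 min 37C; HTRF cAMP detection.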
* marks the source's active call; other numbers are inactive results; ? = inconclusive; · = no result shown; [ ] = dose if it differs, or a comment. A selection: hits, their analogues and other compounds. The true share with any hit is near 0.9%.

SMILES | RXFP1 antagonist | RXFP1 agonist | gsp agonist | gsp antagonist
CCOc1cc(N2CCOCC2)c(OCC)cc1NC(=O)c1c(C)noc1C | -13.5 | 1.2% | -10.9% | 35.5µM*
COc1cc(NC(=O)COc2cc(O)c3c(c2)OC(C)(C)CC3=O)cc(OC)c1OC | · | 1.7% | · | 35.5µM*
CCOc1ccc(/C(O)=C2/C(=O)C(=O)N(CCCN3CCOCC3)C2c2ccc(C)cc2)cc1C (configuration not stated) | -0.7 | 27.3% | 39.1% | 11.2µM*
CCN(CC)S(=O)(=O)c1cccc(NC(=O)c2cc3ccccc3o2)c1 | 4.1 | 3.7% | 0.9% | ?
CN(CC(O)COCc1ccccc1F)C1CCCCC1 (configuration not stated) | 11.8 | 0.9% | -1.5% | -19.9%
CCc1cc(/C(Cc2cscn2)=N\O)c(O)cc1O | 4.7 | 0.8% | 8.2% | 12.1%
COc1ccc(Nc2nc(N3CCCCC3)c3ccccc3n2)cc1 | -65.6* | 2.7% | -5.6% | -32.5%
CCOc1ccc(Oc2ccc(Cl)cc2NC(=O)C2=COCCO2)cc1 | -5.6 | -0.4% | 0.3% | -6.7%
CCOc1ccc(Nc2nc(N)c(C(=O)c3ccccc3Cl)s2)cc1 | -22.4 | 25.1µM* | · | ·
CC(=O)c1ccc(NC(=O)CCc2c(C)nc3cc(-c4ccc(Cl)cc4)nn3c2C)cc1 | · | 4.4% | · | ·
CCc1c(O)cc2n(c1=O)-c1ccc(Cl)cc1C2(C)C | 1.0 | -0.2% | ? | 44.7µM*
O=[N+]([O-])c1cccc(S(=O)(=O)Nc2ccc(-c3ccc(N4CCOCC4)nn3)cc2)c1 | 2.1 | -0.5% | -11.6%[15.4 µM] | ?
Cc1cccc(C(=O)OC(C)C(=O)NC(=O)NC2CCCCC2)c1O (configuration not stated) | -11.1 | 1.5% | ? | 14.7%
C[C@H]1O[C@@H](O[C@H]2CC[C@@]3(C)[C@H](CC[C@@H]4[C@@H]3C[C@@H](O)[C@]3(C)[C@@H](C5=CC(=O)OC5)CC[C@]43O)C2)C[C@H](O)[C@@H]1O[C@H]1C[C@H](O)[C@H](O[C@H]2C[C@H](O)[C@H](O[C@@H]3O[C@H](CO)[C@@H](O)[C@H](O)[C@H]3O)[C@@H](C)O2)[C@@H](C)O1 | -32.6 | · | · | ·
CCCCn1c(C)cc2c(c1=O)C1O[C@](c3ccsc3)(Cc3ccccc31)O2 | · | 3.1%[11.5 µM] | · | ·
COc1ccc(CN(C)CC(=O)Nc2cc3oc4ccccc4c3cc2OC)c(OC)c1 | -15.2 | 3.1% | -26.5% | ?
CC(C)CCNC(=O)c1ccc(Cn2c(=S)[nH]c3ccccc3c2=O)cc1 | -73.0* | 5.7% | -37.9% | 0.4%
O=C(NCC(=O)N1CCCCC1)c1sc2ccccc2c1Cl | 9.0 | 0.4% | 19.9% | 5.0%
Cc1ccc(C)c(N2CCN(CCCNC(=O)c3ccc4nc(C(C)C)oc4c3)CC2)c1 | -16.5 | 3.6% | · | ·
O=C(NC1CCCC1)c1cc2cc(Br)ccc2o1 | -0.3 | 1.0% | 2.51µM* | 7.7%
COc1cc(/C=N/N2CCN(c3ccc(Cl)cc3)CC2)cc(OC)c1OC(C)=O | 12.2 | -0.6% | ? | 2.7%
O=C(Nc1cc(Cl)ccc1Oc1ccccc1)C1=COCCO1 | -75.5* | 0.1% | -21.3% | -12.2%
O=C(C=Cc1ccccc1O)c1ccccc1O | -66.2* | · | -33.6% | -7.6%
CCc1ccccc1-n1c(SCC(=O)Nc2ccc(C)cc2)nc2n[nH]c(C)c2c1=N | -86.9* | 7.0% | · | ·
Cn1cc([N+](=O)[O-])cc1-c1nc2ccccc2n1C | 9.5 | 2.1% | 2.3% | -3.7%
SMILES | RXFP1 antagonist | RXFP1 agonist | gsp agonist | gsp antagonist
CCOC(=O)c1c(C)n(-c2ccccc2)c2ccc(OC(=O)c3ccccc3NC(=O)C(C)(C)C)cc12 | -64.0* | 0.0% | · | ·
CCCCN(CCCC)C(C(N)=O)c1ccc(OC)cc1 (configuration not stated) | -13.1 | · | · | ·
CSc1nc(-c2cccs2)c(C#N)c(=O)[nH]1 | 23.0 | 14.1µM* | 111.9%[15.4 µM] | 17.8%
C#Cc1ccc(-c2ccccc2F)cc1 | 9.2 | · | · | ·
O=C(CSc1ccc(-c2ccco2)nn1)Nc1ccccc1 | 0.0 | -2.0% | 4.3%[15.4 µM] | -8.1%
Nc1ccc(N=Nc2ccccc2O)c(N)c1 | 3.4 | · | -3.8%[15.4 µM] | -3.6%
COc1ccc(Nc2nc(N)c(C(=O)c3ccc(OC)cc3)s2)cc1 | -17.4 | 0.9% | 6.5% | 9.5%
COc1ccc(NC(=O)Cn2c(=O)n(CCCCCC(=O)NCc3ccc4c(c3)OCO4)c(=O)c3sccc32)cc1Cl | 10.4 | 0.7% | · | ·
O=C(CC1C(=O)N(c2ccccc2)C(=O)N1Cc1ccc2c(c1)OCO2)Nc1ccccc1 (configuration not stated) | · | 1.8% | · | ·
CCOC(=O)c1ccc(NC(=O)CCc2nc(-c3ccccc3)no2)cc1 | -16.7 | -0.6% | -18.7% | 39.8µM*
O=C(/C=C/c1ccc(O)c(O)c1)c1ccccc1O | -13.8 | 5.0% | -2.7%[15.4 µM] | -8.0%
CCOC(=O)c1ccc(NC(=S)NNC(=O)c2cc(-c3cccnc3)nc3ccccc23)cc1 | -15.6 | -2.8% | 9.8% | -32.5%
O=C(O)c1ccc(Cn2c(SCc3cc(=O)n4cc(Br)ccc4n3)nc3ccsc3c2=O)cc1 | · | 15.8µM* | · | ·
Cc1ccc2occ(-c3cc(-c4ccc(Cl)cc4)nc4c3COc3ccccc3-4)c(=O)c2c1 | · | 0.6% | · | ·
CC1=NN(c2ccccc2)C(=O)/C1=C\C=C\c1ccccc1 | -62.8* | 1.6% | 14.9%[15.4 µM] | -7.6%
COC(=O)c1cc2c(=O)c3ccccc3oc2nc1C | -8.5 | -2.0% | -2.9%[15.4 µM] | 26.0%
O=C(Nc1ccsc1C(=O)O)c1cccc(Oc2ccccc2)c1 | -80.3* | 10.1% | 22.2%[15.4 µM] | ?
CCOc1ccc(CCNC(=O)Cn2c(=O)c3cccn3c3ccc(F)cc32)cc1OCC | -19.2 | ? | · | ·
N#Cc1c(-c2cccs2)nc(SCc2ccc(Cl)cc2)[nH]c1=O | -3.4 | 15.8µM* | 73.0%[15.4 µM] | 16.1%
CCOC(=O)c1c(CSC(=N)N)n(-c2ccccc2)c2cc(Br)c(OC(C)=O)cc12 | -60.8* | 0.2% | 2.1%[15.4 µM] | 1.4%
Cc1cc(C)c(C#N)c(SCC(=O)Nc2ccc(S(=O)(=O)Nc3onc(C)c3C)cc2)n1 | · | 13.7% | 17.8µM* | 5.2%
c1ccc2c(c1)[nH]c1c(N3CCCC3)ncnc12 | -11.3 | -0.5% | ? | ?
C#C[C@]1(OC(C)=O)CC[C@H]2[C@@H]3CCC4=C/C(=N/O)CC[C@@H]4[C@H]3CC[C@@]21CC | -32.2 | · | · | ·
CCN(C(=O)CSc1nc(C)nc2sc(C)c(C)c12)C1CCS(=O)(=O)C1 (configuration not stated) | -0.1 | 1.0% | ? | -12.9%
COc1ccc(CCN2C(=O)C(O)=C(C(=O)c3ccco3)C2c2cccs2)cc1OC (configuration not stated) | 16.0 | ? | 17.8µM* | 31.9%
CCOC(=O)N1CCN(CC(=O)Nc2ccc([N+](=O)[O-])cc2C(=O)Nc2ccccc2F)CC1 | 2.0 | -1.5% | 9.6% | 28.2µM*
